Reference: PubChem BioAssay AID1224852 (National Center for Advancing Translational Sciences (NCATS), 2016)
Inconclusive results are not listed. The source made the active and inactive calls. The call rests on the fitted dose curve; in most records, active means well fitted curve in the direction sought with a large enough effect (not every such curve was filed as active); inconclusive means small, poorly fitted or top-dose-only effect, or effect the other way, or another doubt; inactive means no such curve, though single readings can be large or run the other way.

Assay: Cell viability assay for measurement of the protective activity of small molecules against cell death caused by Zika virus infection in human neural progenitor cells (hNPCs)
Details: hNPC ZIKV-induced death protection, ATP luminescence, 72 h; series mostly up to 46.1 µM
Procedure, shortened: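 Human neural progenitor cells pretreated 1 h with compounds, then infected with Zika virus at 2 FFU/cell for 72 h at 37 C. Viability read as ATP-content luminescence; values are percent inhibition of the virus-induced viability loss.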

Row | SMILES | outcome
1 | N#CC1(c2ccc(NC(=O)c3cccnc3NCc3ccncc3)cc2)CCCC1 | inactive
2 | COc1ccc(CC2=NN3C([C@@H](CCc4ccccc4)[C@@H](C)O)=NC(C)C3C(=O)N2)cc1OC (stereo partly specified) | inactive
3 | O=C(Nc1cc2cc[nH]c2cn1)c1ccccc1 | inactive
4 | Nc1ccc(N=Nc2ccccc2)c(N)n1 | inactive
5 | N#C/C(=C\c1ccc(O)c(O)c1)C(=O)Nc1ccccc1 | inactive
6 | O=C(O)[C@H](CC(=O)N1C[C@@H]2CCCC[C@H]2C1)Cc1ccccc1 | inactive
7 | C=C1C(=O)[C@@]23C(CC[C@@H]1[C@H]2O)[C@@]12CO[C@]3(O)[C@@H](O)[C@@H]1C(C)(C)CC[C@@H]2O (stereo partly specified) | inactive
8 | COc1ccc(-c2coc3cc(O)ccc3c2=O)cc1 | inactive
9 | O=C(c1ccccc1)c1ccc2n1CCC2C(=O)O (stereo unspecified) | inactive
10 | CCN(CC)c1ccc(C(=C2C=CC(=[N+](CC)CC)C=C2)c2cc(S(=O)(=O)O)ccc2S(=O)(=O)[O-])cc1 | inactive
11 | CC(=O)Oc1cccc2c1C(=O)c1c(OC(C)=O)cc(C(=O)O)cc1C2=O | inactive
